Assay results from the supplement of paper PMC12636033.
± gives the standard deviation of the averaged measurements. The full ranking holds about 33,000 sequences; the median of “E-score (rank enrichment, -0.5 to 0.5)” is about -0.0028, and the highest 2% start at about 0.23. This excerpt belongs to a sample that is enriched for the highest values.

tested on: 2Sb-muMax20 (muMax20 with two 1,3-bis(methyl)benzene Cys staples, A13C/A17C and Q88C/A92C, C-terminal Lys); experiment: PBM 8-mer E-score (E-score (rank enrichment, -0.5 to 0.5)); higher = stronger preferential binding
Description: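 Protein binding microarray (universal PBM chip covering all 10-mers in fixed probe flanks) with chemically synthesized human Max(13-93) bHLH-LZ analogs (not full-length Max) bearing noncanonical residues (hArg, Tha, Aib, Nle at 65) and aromatic Cys staples. Read-out per 8-mer (and its reverse complement): E-score (rank-based enrichment, -0.5 to 0.5) and Z-score of median probe intensity.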

Row | Sequence | PBM 8-mer E-score
1 | AACATAAA | 0.145 ± 0.0096
2 | CCTTTTGC | -0.0513 ± 0.057
3 | CACCCCAA | 0.292 ± 0.059
4 | CCTCACTA | 0.127 ± 0.035
5 | ATGGGGCC | -0.148 ± 0.097
6 | CAATACAG | 0.00554 ± 0.011
7 | CGATTCCC | 0.142 ± 0.0041
8 | ACTGGCAC | -0.112 ± 0.0073
9 | AGTATATA | 0.334 ± 0.041
10 | GCCTCCCA | -0.128 ± 0.085
11 | AGGGGTTG | 0.266 ± 0.068
12 | CATCGGAC | -0.165 ± 0.033
13 | GGCTACGA | -0.0832 ± 0.011
14 | CTAAATTA | 0.0224 ± 0.0043
15 | AATACGAG | 0.239 ± 0.016
16 | CAACATGA | 0.232 ± 0.044
17 | ATGCCATA | 0.246 ± 0.022
18 | AAATATGA | 0.247 ± 0.032
19 | CTATTTTA | 0.193 ± 0.048
20 | AGTCTACA | -0.0861 ± 0.047
21 | ACATATAG | 0.131 ± 0.031
22 | ATTAACAA | 0.154 ± 0.00047
23 | CACCTCTG | -0.0833 ± 0.03
24 | AGGGGCTA | 0.198 ± 0.055
25 | AGGTGGAA | -0.00713 ± 0.04

Row | Sequence | PBM 8-mer E-score
26 | CACGCGTC | 0.2 ± 0.0088
27 | CGTGGGGA | 0.0752 ± 0.016
28 | AAGGGGTG | 0.117 ± 0.065
29 | GGGGTATA | 0.217 ± 0.071
30 | ACTTTATA | 0.232 ± 0.077
31 | CACGTCCC | -0.161 ± 0.028
32 | AAAATGCT | 0.235 ± 0.0065
33 | AATGCAAG | 0.134 ± 0.016
34 | AAACCCTA | 0.244 ± 0.089
35 | ATTCGGAG | -0.0732 ± 0.026
36 | ATTATATA | 0.185 ± 0.047
37 | GCCCACCA | 0.12 ± 0.024
38 | CATATATA | 0.194 ± 0.0063
39 | CCACCCAA | 0.128 ± 0.049
40 | AGGGTGGG | 0.266 ± 0.032
41 | CGACACAA | -0.0479 ± 0.0084
42 | AGTCTAAT | 0.0498 ± 0.0033
43 | GCCAGTGA | 0.0103 ± 0.058
44 | ATAATTGA | 0.258 ± 0.029
45 | CCTTGTTA | 0.281 ± 0.032
46 | ATCACAAA | 0.187 ± 0.032
47 | AAAATCAC | 0.28 ± 0.019
48 | AATAAGTA | 0.285 ± 0.0052
49 | CAAGAAGA | 0.0996 ± 0.012
50 | CATGTTCG | 0.00518 ± 0.06

Row | Sequence | PBM 8-mer E-score
51 | CGTCCACG | -0.0278 ± 0.092
52 | CGTGGCAG | -0.0638 ± 0.045
53 | TACATAAA | 0.242 ± 0.046
54 | CAAGTGTA | 0.231 ± 0.042
55 | ACACGTGG | 0.416 ± 0.0009
56 | AACAATGG | 0.0925 ± 0.024
57 | CACCTGCG | -0.168 ± 0.017
58 | CGAATGCC | -0.00354 ± 0.078
59 | ATAAGGTC | 0.231 ± 0.014
60 | TACAAACA | -0.0196 ± 0.043
61 | ATTAACTA | 0.237 ± 0.012
62 | ATTATTTG | 0.197 ± 0.0069
63 | AATTTTCC | 0.085 ± 0.0046
64 | CACGTGTA | 0.3871 ± 0.0038
65 | ATCGTTGG | -0.105 ± 0.092
66 | AAGGGTCT | 0.00286 ± 0.1
67 | ATTGTATG | 0.172 ± 0.066
68 | AACATAAC | 0.202 ± 0.012
69 | ATATCGAT | 0.23 ± 0.013
70 | ACCGGGCA | -0.237 ± 0.053
71 | AAACGTGT | 0.0274 ± 0.017
72 | CTACCCAA | 0.085 ± 0.019
73 | TATGCAAA | 0.0419 ± 0.0014
74 | TCCCAACA | 0.0292 ± 0.05
75 | ACATGTAG | 0.275 ± 0.021

Row | Sequence | PBM 8-mer E-score
76 | GTTAACTA | 0.207 ± 0.1
77 | CATAGATA | 0.277 ± 0.041
78 | CACGTGAA | 0.369 ± 0.02
79 | CAAGGAGA | -0.121 ± 0.026
80 | CAAATACC | 0.0305 ± 0.029
81 | ATCTAGGG | 0.171 ± 0.013
82 | GCGAAGCC | -0.143 ± 0.0091
83 | AAGTGTCC | 0.0439 ± 0.046
84 | CAACATGG | 0.138 ± 0.066
85 | CGTAGAAA | -0.0374 ± 0.016
86 | ATCAAGAA | 0.121 ± 0.044
87 | GTCAATAA | 0.075 ± 0.025
88 | CCCCGTAG | -0.0497 ± 0.00093
89 | AGGAGGGA | -0.0776 ± 0.0034
90 | GGGAATAC | 0.0722 ± 0.022
91 | GGTCCCGA | -0.305 ± 0.042
92 | TCCTGGAA | -0.283 ± 0.06
93 | CTGGGGGC | -0.289 ± 0.044
94 | ATATATAC | 0.289 ± 0.038
95 | CAATTCCG | -0.0516 ± 0.045
96 | GTACCTAA | 0.015 ± 0.015
97 | GGCCGGCC | -0.285 ± 0.0086
98 | ATGCGTAG | 0.151 ± 0.017
99 | ACTTAGAA | -0.02 ± 0.04
100 | TACAACAA | 0.268 ± 0.0087

Row | Sequence | PBM 8-mer E-score
101 | CAGGCAGC | -0.163 ± 0.015
102 | GCTATATA | 0.173 ± 0.019
103 | AACCATTA | 0.276 ± 0.005
104 | CAAGCGCA | 0.27 ± 0.03
105 | ATACACAG | 0.0629 ± 0.073
106 | GAAATGGC | 0.0246 ± 0.0079
107 | AACAGCGA | -0.213 ± 0.047
108 | GCCCTTGA | -0.0328 ± 0.041
109 | AACGATTG | -0.048 ± 0.0011
110 | CGCAGTAA | 0.0928 ± 0.087
111 | ATTACAGA | -0.121 ± 0.03
112 | ACCACCCC | 0.165 ± 0.0053
113 | AACAAGCT | 0.0609 ± 0.024
114 | AGGCACAG | -0.103 ± 0.026
115 | AACATTAA | 0.0201 ± 0.011
116 | GGCTGTGA | -0.181 ± 0.072
117 | AATAGCAT | 0.262 ± 0.023
118 | TCCCCCAA | -0.179 ± 0.0084
119 | CCATGCGA | 0.0911 ± 0.01
120 | CGGAATGA | -0.065 ± 0.018
121 | ACGTACGC | 0.0419 ± 0.012
122 | GTATTAAA | 0.177 ± 0.05
123 | CGATTGCA | -0.00806 ± 0.061
124 | AATAGCTC | 0.0405 ± 0.046
125 | ATGTTAAC | 0.306 ± 0.013

Row | Sequence | PBM 8-mer E-score
126 | ATATTAAC | 0.22 ± 0.076
127 | CGCGCACG | 0.0273 ± 0.007
128 | ATGTAACA | 0.242 ± 0.031
129 | CATTGTAG | 0.033 ± 0.059
130 | ACTCTGTC | -0.111 ± 0.023
131 | CCCGCGAG | 0.015 ± 0.026
132 | CCTATAGG | 0.0292 ± 0.035
133 | AATGCATA | 0.155 ± 0.01
134 | AGATGCGC | 0.0628 ± 0.014
135 | AGACACAA | 0.00927 ± 0.0092
136 | AACGTTCC | 0.142 ± 0.028
137 | CGATCCAA | -0.286 ± 0.0083
138 | AATATTAG | 0.178 ± 0.0068
139 | AATACGAT | 0.0313 ± 0.056
140 | GCTACCCC | -0.0378 ± 0.075
141 | ACTGAAAA | 0.0674 ± 0.026
142 | CCTACACG | -0.0783 ± 0.048
143 | TAAGGCGA | 0.0332 ± 0.024
144 | CATACAGA | -0.0476 ± 0.0072
145 | CCTGGTTA | -0.0217 ± 0.078
146 | CCAACCCC | 0.19 ± 0.044
147 | AATAATGT | 0.283 ± 0.0037
148 | GAAACAAA | 0.301 ± 0.065
149 | AATTAATA | 0.217 ± 0.011
150 | GACAAGTC | -0.141 ± 0.038

Row | Sequence | PBM 8-mer E-score
151 | ATGCTAGC | 0.17 ± 0.0032
152 | AATTAATG | 0.239 ± 0.033
153 | CATACGTC | -0.00541 ± 0.00038
154 | GTTTGAGA | -0.0465 ± 0.092
155 | ATCGCGAA | 0.0277 ± 0.02
156 | CTATATAA | 0.0927 ± 0.03
157 | ATATAACG | 0.288 ± 0.0086
158 | ACCACGTA | -0.0697 ± 0.045
159 | CCCCATAA | 0.3007 ± 0.003
160 | AGCACGTC | -0.156 ± 0.042
161 | ATGAGGGG | 0.267 ± 0.0094
162 | AGTAGAAA | 0.1174 ± 0.00047
163 | ACCCATTA | 0.161 ± 0.015
164 | ATATCACA | 0.112 ± 0.039
165 | ACCCCCAT | -0.188 ± 0.066
166 | AGTAAGTC | 0.1006 ± 0.00054
167 | TCTGTGCA | -0.0114 ± 0.085
168 | CACTAGGC | -0.0625 ± 0.012
169 | CAGTCTGG | -0.18 ± 0.038
170 | AATCCCCG | 0.0673 ± 0.076
171 | GAATAAAA | 0.0229 ± 0.074
172 | GAGCCAAA | -0.057 ± 0.017
